Test results from PubChem BioAssay (EPA / NIEHS).
Values joined by “and” are separate entries in the source; they are usually repeats but may differ in a detail not shown here. Equal values may be shown once. Results filed as inconclusive are left out. Some compounds were tested as several samples or in several runs, with calls that do not always agree. Active and inactive are the calls of the source. How the source made its calls, unless noted: active means hit-call score of the fitted dose curve at least 0.9, where 1 is the maximum; inconclusive means response in the unintended direction; inactive means score below 0.9.

Assay: CCTE_Mundy_HCI_hNP1_Casp3_7: CCTE's Caspase-Glo 3/7 Assay in human neuroprogenitor cells for Apoptosis, Mundy Lab (AID 2284240; active means hit-call score of the fitted dose curve at least 0.9, where 1 is the maximum; inactive means score below 0.9)
Summary of the method: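 Neuroepithelial-lineage stem cells from WA09 embryonic cells were treated with chemicals after 40–44 h of culture. Twenty-four hours later, caspase-3/7 activation was detected luminescently after a 30 min room-temperature reagent step, with DMSO as baseline.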

| Structure (SMILES) | AC50 | outcome |
| --- | --- | --- |
| CCOP(=S)(Oc1cnc(C(C)(C)C)nc1)OC(C)C (configuration not stated) | 91.4 µM (active) | inactive |
| CCOP(=S)(OCC)SCCSCC |  | inactive |
| S=C1NCCN1 |  | inactive |
| CC(C)N(C(=O)SCC(Cl)=C(Cl)Cl)C(C)C |  | inactive |
| CCOP(=O)(NC(C)C)Oc1ccc(SC)c(C)c1 (configuration not stated) |  | inactive |
| CCOP(=O)(OCC)Oc1cc(C)nc(C(C)C)n1 |  | inactive |
| COP(=O)(OC)C(O)C(Cl)(Cl)Cl (configuration not stated) | 15.5 µM (active) |  |
| CC(=NC#N)N(C)Cc1ccc(Cl)nc1 |  | inactive |
| COP(=O)(NC(C)=O)SC (configuration not stated) |  | inactive |
| CCOC(=O)CC(SP(=O)(OC)OC)C(=O)OCC (configuration not stated) |  | inactive |
| CCOP(=S)(OCC)Oc1cc(C)nc(C(C)C)n1 |  | inactive |
| CCOP(=O)(SC(C)CC)N1CCSC1=O (configuration not stated) |  | inactive |
| COP(=O)(OC)OC(Br)C(Cl)(Cl)Br (configuration not stated) | 11.9 µM (active) | inactive |
| CN1COCN(Cc2cnc(Cl)s2)C1=N[N+](=O)[O-] |  | inactive |
| CN(C)[C@@H]1C(=O)C(C(N)=O)=C(O)[C@@]2(O)C(=O)C3=C(O)c4c(O)cccc4[C@@](C)(O)[C@H]3[C@H](O)[C@@H]12 | 25.2 µM (active) |  |
| CCOP(=S)(OCC)Oc1ccc([N+](=O)[O-])cc1 |  | inactive |
| CSC1=N[C@@](C)(c2ccccc2)C(=O)N1Nc1ccccc1 |  | inactive |
| CCOP(=S)(OCC)Oc1ccc2c(C)c(Cl)c(=O)oc2c1 | 73.8 µM (active) |  |
| CCCSP(=O)(OCC)SCCC |  | inactive |
| CC1=NNC(=O)N(/N=C/c2cccnc2)C1 |  | inactive |
| CCCSP(=O)(OCC)Oc1ccc(Br)cc1Cl (configuration not stated) |  | inactive |
| CCOP(=S)(OCC)OC(Cl)C(Cl)(Cl)Cl (configuration not stated) | 50.5 µM (active) | inactive |
| CCCCSP(=O)(SCCCC)SCCCC | 35.8 µM (active) and 32.8 µM (active) |  |
| C[N+]1(C)CCCCC1 |  | inactive |
| CC[C@H](C)[C@H]1O[C@]2(C=C[C@@H]1C)C[C@@H]1C[C@@H](C/C=C(\C)[C@@H](O[C@H]3C[C@H](OC)[C@@H](O[C@H]4C[C@H](OC)[C@@H](NC)[C@H](C)O4)[C@H](C)O3)[C@@H](C)/C=C/C=C3\CO[C@@H]4[C@H](O)C(C)=C[C@@H](C(=O)O1)[C@]34O)O2 | 14.3 µM (active) and 3.62 µM (active) |  |
| CON=C(C(=O)OC)c1ccccc1CON=C(C)c1cccc(C(F)(F)F)c1 | 50 µM (active) |  |
| O=[N+]([O-])c1cc(C(F)(F)F)c(Cl)c([N+](=O)[O-])c1Nc1ncc(C(F)(F)F)cc1Cl | 2.95 µM (active) |  |

Assay: CCTE_Mundy_HCI_hNP1_CellTiter: CCTE's Cell Titer-Glo 2 Assay in human neuroprogenitor cells for Viability, Mundy Lab (AID 2284241);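 on AC50: a hit is a drop in ATP luminescence versus DMSO meaning reduced viability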
Summary of the method: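 Measures ATP content in human neural progenitors derived from WA09 embryonic cells. Read-out at 26.5 hours after dosing, with DMSO serving as the negative control and baseline.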

| Structure (SMILES) | outcome | AC50 |
| --- | --- | --- |
| CCOP(=S)(Oc1cnc(C(C)(C)C)nc1)OC(C)C (configuration not stated) | inactive |  |
| S=C1NCCN1 | inactive |  |
| CC(C)N(C(=O)SCC(Cl)=C(Cl)Cl)C(C)C | inactive |  |
| CCOP(=O)(NC(C)C)Oc1ccc(SC)c(C)c1 (configuration not stated) |  | 51 µM (active) |
| CCOP(=O)(OCC)Oc1cc(C)nc(C(C)C)n1 | inactive |  |
| COP(=O)(OC)C(O)C(Cl)(Cl)Cl (configuration not stated) | inactive |  |
| CC(=NC#N)N(C)Cc1ccc(Cl)nc1 | inactive |  |
| COP(=O)(NC(C)=O)SC (configuration not stated) | inactive |  |
| CCOC(=O)CC(SP(=O)(OC)OC)C(=O)OCC (configuration not stated) | inactive |  |
| CCOP(=O)(SC(C)CC)N1CCSC1=O (configuration not stated) | inactive |  |
| COP(=O)(OC)OC(Br)C(Cl)(Cl)Br (configuration not stated) |  | 17.8 µM (active) and 85 µM (active) |
| C=C(C)[C@H]1Cc2c(ccc3c2O[C@@H]2COc4cc(OC)c(OC)cc4[C@@H]2C3=O)O1 |  | 0.159 µM (active) |
| CN1COCN(Cc2cnc(Cl)s2)C1=N[N+](=O)[O-] | inactive |  |
| CN(C)[C@@H]1C(=O)C(C(N)=O)=C(O)[C@@]2(O)C(=O)C3=C(O)c4c(O)cccc4[C@@](C)(O)[C@H]3[C@H](O)[C@@H]12 | inactive |  |
| CSC1=N[C@@](C)(c2ccccc2)C(=O)N1Nc1ccccc1 | inactive |  |
| CCOP(=S)(OCC)Oc1ccc2c(C)c(Cl)c(=O)oc2c1 |  | 38.6 µM (active) |
| CCCSP(=O)(OCC)SCCC | inactive |  |
| CCCSP(=O)(OCC)Oc1ccc(Br)cc1Cl (configuration not stated) | inactive |  |
| CCOP(=S)(OCC)OC(Cl)C(Cl)(Cl)Cl (configuration not stated) |  | 78.1 µM (active) and 88.7 µM (active) |
| CCCCSP(=O)(SCCCC)SCCCC |  | 66.9 µM (active) |
| CC[C@H](C)[C@H]1O[C@]2(C=C[C@@H]1C)C[C@@H]1C[C@@H](C/C=C(\C)[C@@H](O[C@H]3C[C@H](OC)[C@@H](O[C@H]4C[C@H](OC)[C@@H](NC)[C@H](C)O4)[C@H](C)O3)[C@@H](C)/C=C/C=C3\CO[C@@H]4[C@H](O)C(C)=C[C@@H](C(=O)O1)[C@]34O)O2 |  | 1.3 µM (active) |
| CON=C(C(=O)OC)c1ccccc1CON=C(C)c1cccc(C(F)(F)F)c1 |  | 50 µM (active) |
| O=[N+]([O-])c1cc(C(F)(F)F)c(Cl)c([N+](=O)[O-])c1Nc1ncc(C(F)(F)F)cc1Cl |  | 2.4 µM (active) |

Assay: CCTE_Mundy_HCI_Cortical_Synap_Neur_Matur_NeuronCount: CCTE's Synaptogenesis and Neurite Maturation Assay in rat cortical cells for Neuron Count, Mundy Lab (AID 2284242);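 on AC50: hits reduce neuron count versus DMSO baseline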
Summary of the method: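 Rat primary cortical cells, AraC added at DIV 5, dosed with media change from DIV 7 to DIV 12. Fixed, Hoechst-stained and immunolabelled for MAP2 and synaptophysin; neuron number counted by high-content imaging, loss fitted versus DMSO.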

| Structure (SMILES) | AC50 | outcome |
| --- | --- | --- |
| CCOP(=S)(Oc1cnc(C(C)(C)C)nc1)OC(C)C (configuration not stated) | 20.1 µM (active) | inactive |
| CCOP(=S)(OCC)SCCSCC |  | inactive |
| S=C1NCCN1 |  | inactive |
| CC(C)N(C(=O)SCC(Cl)=C(Cl)Cl)C(C)C | 24.6 µM (active) |  |
| CCOP(=O)(NC(C)C)Oc1ccc(SC)c(C)c1 (configuration not stated) |  | inactive |
| COP(=O)(OC)C(O)C(Cl)(Cl)Cl (configuration not stated) | 50 µM (active) |  |
| COP(=O)(NC(C)=O)SC (configuration not stated) |  | inactive |
| CCOP(=S)(OCC)Oc1cc(C)nc(C(C)C)n1 |  | inactive |
| COP(=O)(OC)OC(Br)C(Cl)(Cl)Br (configuration not stated) | 26.1 µM (active) | inactive |
| CN1COCN(Cc2cnc(Cl)s2)C1=N[N+](=O)[O-] |  | inactive |
| CN(C)[C@@H]1C(=O)C(C(N)=O)=C(O)[C@@]2(O)C(=O)C3=C(O)c4c(O)cccc4[C@@](C)(O)[C@H]3[C@H](O)[C@@H]12 | 86.1 µM (active) |  |
| CCOP(=S)(OCC)Oc1ccc([N+](=O)[O-])cc1 |  | inactive |
| CCOP(=S)(OCC)Oc1ccc2c(C)c(Cl)c(=O)oc2c1 |  | inactive |
| CCCSP(=O)(OCC)SCCC | 3.79 µM (active) | inactive |
| CCCSP(=O)(OCC)Oc1ccc(Br)cc1Cl (configuration not stated) |  | inactive |
| CCOP(=S)(OCC)OC(Cl)C(Cl)(Cl)Cl (configuration not stated) | 21.8 µM (active) | inactive |
| CCCCSP(=O)(SCCCC)SCCCC | 86 µM (active) and 24.4 µM (active) |  |
| CC[C@H](C)[C@H]1O[C@]2(C=C[C@@H]1C)C[C@@H]1C[C@@H](C/C=C(\C)[C@@H](O[C@H]3C[C@H](OC)[C@@H](O[C@H]4C[C@H](OC)[C@@H](NC)[C@H](C)O4)[C@H](C)O3)[C@@H](C)/C=C/C=C3\CO[C@@H]4[C@H](O)C(C)=C[C@@H](C(=O)O1)[C@]34O)O2 | 672 nM (active) and 1.14 µM (active) |  |
| CON=C(C(=O)OC)c1ccccc1CON=C(C)c1cccc(C(F)(F)F)c1 | 0.293 µM (active) |  |
| O=[N+]([O-])c1cc(C(F)(F)F)c(Cl)c([N+](=O)[O-])c1Nc1ncc(C(F)(F)F)cc1Cl | 0.717 µM (active) |  |
